Assay outcomes (PubChem)
HT1080-NT tox: qHTS for induction of synthetic lethality in tumor cells producing 2HG: qHTS for the HT-1080-NT fibrosarcoma cell line; HT-1080-NT fibrosarcoma viability, CellTiter-Glo ATP luminescence, 48 h; Potency, µM (highest dose often 46.1 µM), for the others: at the top dose activity, negative = less viability, usual class: cytotoxic; hit rate 1.6% among 360,000; AID 686970, 2013;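 further: NT is the 2HG producing partner of a matched IDH1 knockdown line; 0% = DMSO-treated cells and -100% = media-only wells without cells; nearly all actives have a fitted effect of over 55% in size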
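Toxicity toward the 2HG-producing NT line was scored as %Activity, normalised to DMSO and no-cell wells, from CellTiter-Glo luminescence after 48 hours' treatment.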
KB-V1 cytotox: qHTS assay for MDR1-selective chemotherapeutics: Primary screen using the drug-selected MDR subline cells KB-V1. KB-V1 MDR cells viability, CellTiter-Glo, 72 h. Potency, µM (doses to about 46.1 µM), actives largely listed as cytotoxic. hit rate 3.4% among 400,000. AID 1347076, 2019; further: on the % scale 0 is the no-effect control and ±100 the full control effect; nearly all actives have a fitted effect of over 60% in size
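Potencies derive from concentration-effect curves fitted to normalized luminescence (CellTiter-Glo) of KB-V1 cells treated for 72 h at 37 degrees C in phenol-red-free DMEM containing 10% FBS.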
ATXN viability: Viability Counterscreen for Primary qHTS for Inhibitors of ATXN expression | S2 cells (HEK-293 line with an ATXN2-luciferase reporter) viability, CellTiter-Fluor protease fluorescence, 24 h | Potency, µM (titrated, usually from 56.7 µM), hits mostly cytotoxic | hit rate 0.49% among 400,000; further: nearly all actives have a fitted effect of over 40% in size
KB-3-1 tox: qHTS assay for MDR1-selective chemotherapeutics: Primary screen using the parental adenocarcinoma cell KB-3-1; KB-3-1 viability, CellTiter-Glo ATP luminescence, 72 h; hit rate 1.4% among 400,000; Potency, µM (series often up to 46.1 µM), hits mostly cytotoxic; further: on the % scale 0 is the no-effect control and ±100 the full control effect; nearly all actives have a fitted effect of over 60% in size
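KB-3-1 parental drug-naive adenocarcinoma cells in DMEM/10% FBS, incubated 72 h at 37 C with pin-transferred compounds across a concentration series. Viability by CellTiter-Glo luminescence; concentration-response curves fitted after normalization.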
HT1080 IDH1KD tx: qHTS for induction of synthetic lethality in tumor cells producing 2HG: qHTS for the HT-1080-IDH1KD cell line; HT-1080 IDH1 knockdown viability, ATP luminescence, 48 h; Potency, µM (titrated, usually from 46.1 µM), for the others: top-dose activity, negative = toxicity, hits mostly cytotoxic; hit rate 2% among 360,000;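 further: 0% = DMSO wells and -100% = cell-free medium wells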
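HT-1080-IDH1KD cells (IDH1 knocked down), 750/well in RPMI with 5% FBS, treated with compound 48 h at 37 degrees C. Viability by CellTiter-Glo luminescence, normalised to DMSO and no-cell wells; concentration-response curves classed.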
ATXN2 expr inh: Primary qHTS for Inhibitors of ATXN expression | HEK-293 ATXN2-luciferase reporter, luminescence, 24 h | hit rate 0.72% among 360,000 | Potency, µM (highest dose often 57 µM), without a hit: top-dose activity change, negative = inhibition, actives largely listed as inhibitors; further: on the % scale 0 is the no-effect control and ±100 the full control effect; nearly all actives have a fitted effect of over 55% in size
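ATXN2-luciferase reporter cells (luciferase flanked by upstream and downstream ATXN2 gene portions) were treated 24 h at 37 °C with compounds at up to 57 uM. SteadyGlo luminescence gave expression; GF-AFC fluorescence gave viability.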
The depositor's hits bear a star; i = inactive; ? = inconclusive; nt = no result shown; ! = repeats disagree; [ ] = dose if it differs, or a comment. A selection: hits, their analogues and other compounds. The true share with any hit is near 6.2%. The call rests on the fitted dose curve; in most records, active means well fitted curve in the direction sought with a large enough effect; inconclusive means small, poorly fitted or top-dose-only effect, or another doubt; inactive means no such curve, though single readings can be large; an effect the other way counts as inactive or inconclusive. Potency means the concentration at half of the fitted maximal effect.

SMILES	HT1080-NT tox	KB-V1 cytotox	ATXN viability	KB-3-1 tox	HT1080 IDH1KD tx	ATXN2 expr inh
CN(C)c1cccc(-c2ncc(F)c(N3CCC(C(N)=O)CC3)n2)c1	nt	i	nt	?	nt	nt
Cc1cc(Cl)ccc1-c1cc2nc(NCCCN(C)C)n(C)c(=O)c2s1	18µM*	i	?	i	18µM*	32µM*
CC(C)S(=O)(=O)c1csc(NC(=O)Nc2cccc([N+](=O)[O-])c2)c1Cl	-4%	?	?	23µM*	16%	nt
CCc1nc(Sc2nnnn2-c2ccccc2)c2c3c(sc2n1)CCCC3	10%	?	?	i	3%	-8%
CC(C)[C@H](NS(=O)(=O)c1cccc(Cl)c1)C(=O)OCC(=O)N1CCN(c2ccccc2)CC1	15%	7.3µM*	i	i	9%	?
Cc1ccc(C(=O)NC(=S)N2CCN(c3ccc([N+](=O)[O-])cc3)CC2)cc1	-6%	23µM*	i	i	-12%	-18%
COc1cc(N2CCC(N3CCN(C)CC3)CC2)ccc1Nc1ncnc(Nc2ccccc2S(=O)(=O)C(C)C)n1	nt	nt	nt	nt	nt	27µM*
CCOC(=O)c1c(-c2cccs2)csc1NC(=O)c1ccncc1	-1%	i	i	i	-8%	?
COCCCN1C(=O)C(CC(=O)NCc2cccc3ccccc23)CC(C(=O)N2CCOCC2)=C1C (centres undefined)	18%	i	i	i	20%	-2%
Cc1ccc(C(=O)NC(=C(Cl)Cl)S(=O)(=O)c2ccccc2)cc1	?	16µM*	?	i	?	nt
O=C(NCc1cccnc1)[C@@H]1CC=C[C@@H]2CCN(C3CCCCC3)C(=O)[C@@H]21	nt	i	nt	i	nt	nt
COc1ccc(NC(=O)c2ccccc2)cc1	-8%	i	i	i	-9%	14%
COc1cc2nc(SCC(=O)Nc3ccccc3C)n3nc(CCn4c(C)nc5ccccc54)nc3c2cc1OC	nt	i	i	i	nt	-4%
COc1ccc(NC(=O)CC2SC(=Nc3ccccc3)NC2=O)cc1 (centres undefined)	-3%	i	i	i	-2%	129%
CCOC(=O)c1cnc(SCC(=O)Nc2cc(OC)cc(OC)c2)nc1N	-28%	2.3µM*	?	?	?	-17%
CCC(C)NCCOCCOc1cc(C)c(Cl)c(C)c1 (centres undefined)	21µM*	?	i	?	21µM*	?
CCC(=O)Nc1ccc(CC)cc1-c1nc2ccccc2n(CC(=O)Nc2cccc(OC)c2)c1=O	nt	i	nt	i	nt	nt
NC(=O)c1ccccc1NC(=O)/C=C/c1ccccc1	12%	?	?	i	2%	62%
CCOc1cc(/C=C/C(=O)c2ccc3c(c2)OCCO3)ccc1OCC(=O)N(C)C	?	16µM*	i	?	18µM*	?
Nc1ncnc2c1ncn2COC(CO)CO	nt	i	nt	i	nt	nt
CCOc1ccc(CCNC(=O)c2nn(C)c3c2CSc2ccc(C)cc2-3)cc1OCC	nt	?	?	i	nt	-38%
COc1cc(SC)ccc1C(=O)NNC(=O)c1cc(C)oc1C	8.2µM*	?	?	?	9.2µM*	-7%
COc1ccc(/C=N/NC(=O)c2nc(-c3ccccc3)cc(-c3ccccc3)n2)cc1	-6%	i	i	i	-2%	-13%
